40 molecules from PubChem BioAssay (NCATS) can be followed below.

Records with an inconclusive call do not appear. Values without a mark were called inactive. Active and inactive are the calls of the source. Calls follow the shape of the dose curve; as a rule, active = well fitted cell-killing curve with a large enough effect; inconclusive = small, poorly fitted or top-dose-only effect; inactive = no such curve, though single readings can be large or run the other way. Numbered stars: 1 amine (or outer) side, 2 acyl side, 3 side chain; on linkers, the order of the positions; unused ones are H or OH. Bridge positions count the residues as written; N and C are the ends. Square brackets hold non-standard residues; d marks the D form. Peptide text beside a SMILES is read from it. I, II: the chains in the order shown. Actinocin(9to1) = Cc1c2oc3c(C)ccc(C(=O)[*:1])c3nc-2c(C(=O)[*:2])c(N)c1=O; NMeV = CN[C@H](C(=O)O)C(C)C; Sar = CNCC(=O)O
Potency is read from the fitted curve at half-maximal effect.

The nature of this assay: qHTS of pediatric cancer cell lines to identify multiple opportunities for drug repurposing: Primary screen for NB-EBc1 cells (AID 1347095). The note with it: NB-EBc1 neuroblastoma viability, CellTiter-Glo luminescence, 48 h; series mostly up to 46 µM; activity change, negative = cytotoxic: at the top concentration. The source says:
Drug repurposing or repositioning has been offered as a strategy for drug development in oncology programs. This approach has special potential for childhood cancers and other rare or orphan diseases, where the expected return on new drug development has been a disincentive to pharmaceuticals. […] In this project we exploit the poly-pharmacology of drugs to discover new indications via phenotypic screening of a panel of 19 well-characterized cell lines derived from solid tumors seen in children and adolescents. The goal is to identify approved drugs with previously unrecognized anticancer properties that has the potential to reveal new mechanisms and biological processes involved in carcinogenesis or drug resistance. We employed a titration-based paradigm (quantitative high-throughput screening or qHTS), where all compounds were tested at multiple concentrations for their effect on cell viability. Concentration-response curves (CRCs) were derived directly from the primary screen, and both potency and efficacy values were used to identify compounds with robust bioactivity profiles. We screened the NIH Chemical Genomics Center (NCGC) Pharmaceutical Collection (NPC) and Mechanism Interrogation Plate (MIPE) small molecule collections of approved and investigational compounds against these cell lines; and measured metabolically active cells after 48 hours of compound treatment as a proxy for cell viability. […] Assay Submitter: Nathalia J. Martinez, National Center for Advancing Translational Sciences, National Institutes of Health, Rockville, MD, USA; email: natalia.martinez@nih.gov Shen, M et al. Quantitative high-throughput phenotypic screening of pediatric cancer cell lines identifies multiple opportunities for drug repurposing. Oncotarget 2017 Dec 19;9(4):4758-4772. PMID 29435139.
The cells were obtained from University of North Carolina (UNC), Pediatric Preclinical Testing Program (PPT), and Coriell Institute (CI). qHTS cell viability assay: Cells were assayed in growth media at a density of 500-1,000 cells/well. Five microliters of cells were dispensed into 1,536-well, white, solid-bottom, TC-treated plates (Greiner Bio One) using a multidrop dispenser and incubated at 37 degrees C, 5% CO2, under a humidified atmosphere for 5 hours. Twenty-three nanoliters of compounds and controls (neutral control DMSO or positive control bortezomib at final concentration of 2.3 µM) were subsequently transferred by Kalypsys pintool. For primary screens, the MIPE collection was tested at 11-point dilutions (final concentrations range from 0.78 nM to 46 µM) and the NPC collection at 8-point dilutions (final concentrations range from 0.59 nM to 46 µM). Compounds tested in follow-up screens were assayed at 11-point dilutions. Cells were incubated for 48 hours, followed by addition of 3 µL of CellTiter-Glo (Promega). After a 15 min incubation at room temperature, samples were analyzed for luminescence intensity using a ViewLux High-throughput CCD imager equipped with clear filters.
On the technique in general: In qHTS, concentration-response curves come from the screen itself.
On to `Cc1cc(N)c2cc(NC(=O)Nc3ccc4nc(C)cc(N)c4c3)ccc2n1`, for which the “activity change, negative = cytotoxic” value is -5.45%.

On to `O=c1[nH]c(=O)n([C@H]2CCCO2)cc1F`, for which the “activity change, negative = cytotoxic” value was -4.19%.

Turning to `N[C@H](Cc1c[nH]c2ccccc12)C(=O)O`, the “activity change, negative = cytotoxic” value was 18.3%.

Regarding `CCN(CC)CCNC(=O)COc1ccc(Cl)cc1`, the “activity change, negative = cytotoxic” value was 8.55%.

As for `COC(=O)[C@@H]1CC2=CC(=O)CC[C@]2(C)[C@@]23O[C@@H]2C[C@@]2(C)[C@@H](CC[C@@]24CCC(=O)O4)[C@H]13`, the “activity change, negative = cytotoxic” value is 14.3%.

As for `O=C(O)CCCCC(=O)O`, the “activity change, negative = cytotoxic” value is 25.3%.

For `Cc1ccc(C(=O)C(C)CN2CCCCC2)cc1` (stereo not given), the “activity change, negative = cytotoxic” value was 0.263%.

Take `Cc1cc2c(cc1CC(=O)c1sccc1S(=O)(=O)Nc1onc(C)c1Cl)OCO2`: the “activity change, negative = cytotoxic” value is 21.5%.

On to `CCCCOc1ccc(C(=O)CCN2CCCCC2)cc1`, for which the Potency is 21.1 µM (active).

On to `CCOC(=O)COc1ccc2c(C)c(CCN(CC)CC)c(=O)oc2c1Cl`, for which the “activity change, negative = cytotoxic” value was 2.56%.

Regarding `CC(=O)Oc1ccc(C(=C2CCCCC2)c2ccc(OC(C)=O)cc2)cc1`, the “activity change, negative = cytotoxic” value was 8.45%.

`Cc1c2oc3c(C)ccc(C(=O)N[C@@H]4C(=O)N[C@H](C(C)C)C(=O)N5CCC[C@H]5C(=O)N(C)CC(=O)N(C)[C@@H](C(C)C)C(=O)O[C@@H]4C)c3nc-2c(C(=O)N[C@@H]2C(=O)N[C@H](C(C)C)C(=O)N3CCC[C@H]3C(=O)N(C)CC(=O)N(C)[C@@H](C(C)C)C(=O)O[C@@H]2C)c(N)c1=O` (I: T[dV]P[Sar][NMeV] / II: T[dV]P[Sar][NMeV]; ester I:1-I:C, II:1-II:C; linker I:N-II:N via Actinocin(9to1)): the “activity change, negative = cytotoxic” value was -9.29%.

Take `CCN(CC)C(=O)N1CCN(C)CC1`: the “activity change, negative = cytotoxic” value is 3.5%.

On to `NC(CO)(CO)CO`, for which the “activity change, negative = cytotoxic” value is 23.3%.

With `C/C=C/c1ccc(OC)cc1`, the “activity change, negative = cytotoxic” value is 21.5%.

`COc1cc(OC)cc(OC)c1`: the “activity change, negative = cytotoxic” value was 11.7%.

Take `O=C1[C@H]2CCCC[C@H]2C(=O)N1CCCCN1CCN(c2nsc3ccccc23)CC1`: the “activity change, negative = cytotoxic” value was -7.54%.

Turning to `OC[C@H]1O[C@H](O[C@]2(CCl)O[C@H](CCl)[C@@H](O)[C@@H]2O)[C@H](O)[C@@H](O)[C@H]1Cl`, the “activity change, negative = cytotoxic” value is 12.3%.

For `C[C@]12C=CC(=O)C=C1CC[C@@H]1[C@@H]2[C@@H](O)C[C@@]2(C)[C@H]1CC[C@]2(O)C(=O)CO`, the “activity change, negative = cytotoxic” value was 2.91%.

`Cc1nc2n(c(=O)c1CCN1CCC(c3noc4cc(F)ccc34)CC1)CCC[C@H]2O`: the “activity change, negative = cytotoxic” value is 8.26% [at 16.1 µM].

As to `Cc1onc(-c2c(Cl)cccc2Cl)c1C(=O)N[C@@H]1C(=O)N2[C@@H]1SC(C)(C)[C@@H]2C(=O)O`, the “activity change, negative = cytotoxic” value was -4.18%.

For the molecule `CC[N+](CC)(CCNC(=O)C(=O)NCC[N+](CC)(CC)Cc1ccccc1Cl)Cc1ccccc1Cl`, the “activity change, negative = cytotoxic” value is 4.17%.

As to `CCCCCCC[N+](CC)(CC)CCCCc1ccc(Cl)cc1`, the Potency was 10.6 µM (active).

With `CO/N=C1\CN(c2nc3c(cc2F)c(=O)c(C(=O)O)cn3C2CC2)CC1CN` (stereo not given), the “activity change, negative = cytotoxic” value is 49.1%.

Take `Oc1cc(O)c2c(c1)O[C@H](c1ccc(O)c(O)c1)[C@H](O)C2`: the “activity change, negative = cytotoxic” value is 13.9%.

Regarding `C[C@]12CC[C@H]3[C@@H](CCC4=CC(=O)CC[C@@]43C)[C@@H]1CC[C@@H]2C(=O)CO`, the “activity change, negative = cytotoxic” value is -5.84%.

Take `C/C=C(/C(=C/C)c1ccc(O)cc1)c1ccc(O)cc1`: the Potency was 18.8 µM (active).

For `CCN1CCC[C@H]1CNC(=O)c1c(OC)ccc(Br)c1OC`, the “activity change, negative = cytotoxic” value is -2.69%.

With `CN(C)CC/C=C1/c2ccccc2COc2ccc(CC(=O)O)cc21`, the “activity change, negative = cytotoxic” value is 8.85%.

As for `Nc1ccc(C(=O)O)cc1`, the “activity change, negative = cytotoxic” value is 19.3%.

Turning to `COc1cc2c(cc1OC)[C@@H]1CC(=O)[C@@H](CC(C)C)CN1CC2`, the “activity change, negative = cytotoxic” value was 33.4%.

`CNCC[C@@H](Oc1ccccc1C)c1ccccc1`: the “activity change, negative = cytotoxic” value is 4.23%.

Turning to `COC(=O)CCc1ccc(OCC(O)CNC(C)C)cc1` (stereo not given), the “activity change, negative = cytotoxic” value is 5.95%.

Turning to `COc1cccc(OC)c1C(=O)N[C@@H]1C(=O)N2[C@@H]1SC(C)(C)[C@@H]2C(=O)O`, the “activity change, negative = cytotoxic” value was 21%.

As to `CCOc1ccc2nc3cc(N)ccc3c(N)c2c1`, the “activity change, negative = cytotoxic” value is -6.31%.

As to `O=C(CCN1CCC(c2ccccc2)C1)c1ccc2c(c1)OCCO2` (stereo not given), the Potency was 23.7 µM (active).

For the molecule `CC(=O)OCC(=O)[C@@]1(O)CC[C@H]2[C@@H]3CCC4=CC(=O)C=C[C@]4(C)[C@H]3[C@@H](O)C[C@@]21C`, the “activity change, negative = cytotoxic” value is 4.51%.

Regarding `CCCN1CCCC[C@H]1C(=O)Nc1c(C)cccc1C`, the “activity change, negative = cytotoxic” value is 0.633%.

On to `CCC(=O)c1c(O)cc(O)cc1O`, for which the “activity change, negative = cytotoxic” value is -5.25%.

With `Nc1ccn([C@@H]2O[C@H](CO)[C@@H](O)C2(F)F)c(=O)n1`, the Potency was 1.19 µM (active).
